Data as given in the OligoGym collection.

Target: CHRM2
Experiment: pooled miR-30 sensor sort-seq; sequence = guide strand
Details: shRNA
Also: reference of the scale not given here.

Sequence | sensor-assay potency score (higher = more potent)
TTAATGAGCACCATGACATTGT | -0.0449
TATAAGGACTTGTAAGAGCCAG | -0.37
TAAAAAGTAATTGTTGACGGTC | 0.0384
TTTGTGGTCCGCTTGACTGGGT | -0.403
TTCATAACTGAGGCATTGCTGA | -0.852
ATAAGGACTTGTAAGAGCCAGG | -0.765
TACATGAGTCACTTTTTGGGGT | -0.152
TTGGCTTCACTATCCTTCCTTG | -0.217
TAGAAGGCTGCAATAGCCGTAC | -0.0525

Target: CHRNA1
Experiment: as above
Details: shRNA

Sequence | sensor-assay potency score (higher = more potent)
TATAACAGCAATGACAATGCAA | 0.464
TTGACAATAGCAAAGTCACCAT | -0.507
TTGCAACGTACTTCCACTCTGC | 0.505
TACTGCAGGAGCACTTTGGTGA | 0.163
ATTGATGAGCTGTATCAGCTGC | 0.306
TAGAACATCAGCAACTCCCTAG | 0.223
TACTTCATCCACATTGATGAGC | -0.906
TTAGAACATCAGCAACTCCCTA | -0.4
TTTTTTAGTGATTAGTTTCATT | -0.783
TACTGCTTCCTCTCTCTCCAAA | -0.987
TTTGTCTTGCTTTTCTCTGGAT | -0.428
TAAGTATGGAATATAACACGTT | -0.0814
TTGATGGCCACGACAGAGCCGT | -0.893
TAAGCAAAGAATACACTTCATT | -1.02
TAGACAAATCTTCCTCTCCTGC | -0.927
TAGCAAAGTCACCATCTGCATT | -1.03
TAGCTTTGCCACCAGACGGGTC | -1.08
TTGTCTTGCTTTTCTCTGGATG | -0.807
ATTTACTTCATCCACATTGATG | -1.52
TAGGTCACGGAGTGCTTCCAGC | -1.17
TAACACGTTTGATAAGTGCGAG | -0.52
TTCATCCACATTGATGAGCTGT | -0.162
TAGCTTTTAAAGATGGCTGGAG | -0.126
TTCTTAGTAGGTACAAAACTGA | -0.855

Target: CHRNE
Experiment: as above
Details: shRNA

Sequence | sensor-assay potency score (higher = more potent)
TTGATGGTCTTGCCGTCGTTGT | -1.26
TTGCCGTCGTTGTCTACGGCAA | -1.16
TTTTCCAGCACAATCTCTGGCA | -0.449
TAGTGGTGAGAGTCTCCTCTTT | -0.541
TTCACGGCATCCACACAGCAGC | -0.899
TAGGTGACCTCCACTGCGCAGA | -0.727
